Laboratory results taken from PubChem BioAssay (NCI).
About 79,000 compounds went through this panel and 15% of them were active in at least one assay; those are over-represented in the sample as a whole. Activity calls are given as the source filed them. No stated cut-off is given here; in the data, active means growth inhibition above about 70%; inactive means the rest.

Columns and labels:
[1] = NCI Yeast Anticancer Drug Screen. Data for the rad52 strain (AID 147);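 further: 0% = growth of vehicle-treated control cultures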; conditions: S. cerevisiae rad52 mutant growth inhibition, active compounds read high
How it was run: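 DNA repair-defective yeast; compound exposure; growth scored against vehicle controls.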

[2] = NCI Yeast Anticancer Drug Screen. Data for the wt1 strain (AID 149);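 further: 0% = growth of vehicle-treated wt1 cultures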; conditions: S. cerevisiae wt1 strain (SPY 50644) growth inhibition, active compounds read high
How it was run: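 Each compound is tested on wt1 yeast and the loss of growth versus vehicle gives the inhibition value.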

[3] = NCI Yeast Anticancer Drug Screen. Data for the rad50EPP+ strain (AID 151);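 further: 0% = growth of vehicle-treated control cultures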; conditions: S. cerevisiae rad50 mutant strain, active compounds read high
How it was run: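 rad50EPP+ yeast treated with test compounds. Readout: growth vs vehicle control.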

[4] = NCI Yeast Anticancer Drug Screen. Data for the mgt1 strain (AID 153); conditions: S. cerevisiae mgt1 mutant growth inhibition, active compounds read high
How it was run: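 Growth inhibition relative to vehicle controls was scored for the mgt1 yeast strain after compound exposure.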

[5] = NCI Yeast Anticancer Drug Screen. Data for the rad50 strain (AID 155);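 further: 0% = growth of vehicle-only cultures of the same strain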; conditions: S. cerevisiae rad50 strain growth inhibition, active compounds read high
How it was run: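 Vehicle-treated cultures provide the reference for the growth inhibition reported for compound-exposed, repair-deficient yeast.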

[6] = NCI Yeast Anticancer Drug Screen. Data for the mec2-1 strain (AID 157); conditions: S. cerevisiae mec2-1 strain, active compounds read high
How it was run: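 Growth inhibition is read against vehicle-treated controls after compound exposure of the mec2-1 yeast strain, which is defective in DNA damage repair or cell cycle control.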

[7] = NCI Yeast Anticancer Drug Screen. Data for the rad14 strain (AID 159);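 further: 0% = growth of vehicle-treated control cultures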; conditions: S. cerevisiae rad14 strain growth inhibition, active compounds read high
How it was run: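 Inhibition of growth is reported for a repair-deficient yeast mutant following compound treatment, calculated relative to cultures that received vehicle.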

[8] = NCI Yeast Anticancer Drug Screen. Data for the sgs1 mgt1 strain (AID 161);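 further: 0% = growth of cultures given vehicle only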; conditions: S. cerevisiae sgs1 mgt1 strain, active compounds read high
How it was run: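 Percent growth inhibition was derived by comparing compound-exposed mutant yeast with vehicle-exposed cultures. The strain carries alterations in DNA damage repair.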

[9] = NCI Yeast Anticancer Drug Screen. Data for the CLN2oe strain (AID 163);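 further: 0% = growth of vehicle-only control cultures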; conditions: S. cerevisiae CLN2oe strain, active compounds read high
How it was run: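 Compound-treated yeast; growth vs vehicle ctrl = % inhibition. Genetically altered strain (cell-cycle control).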

[10] = NCI Yeast Anticancer Drug Screen. Data for the cln2 rad14 strain (AID 165);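 further: 0% = growth equal to vehicle treated cultures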; conditions: S. cerevisiae cln2 rad14 strain, active compounds read high
How it was run: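 Growth inhibition, relative to vehicle-treated controls, is the read-out. The test organism is a yeast strain with defined genetic alterations, cln2 rad14.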

[11] = NCI Yeast Anticancer Drug Screen. Data for the bub3 strain (AID 167); conditions: S. cerevisiae bub3 mutant strain, active compounds read high
How it was run: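 Mutant yeast screening strain plus compound; vehicle-treated cultures serve as the 0% inhibition reference.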

[12] = NCI Yeast Anticancer Drug Screen. Data for the wt2 strain (AID 169); conditions: S. cerevisiae wt2 strain growth inhibition, active compounds read high
How it was run: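 Compound exposure of yeast; growth compared with vehicle controls; inhibition reported.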

[13] = NCI Yeast Anticancer Drug Screen. Data for the mlh1 strain (AID 171);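 further: 0% = growth of vehicle-treated control cultures of the same strain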; conditions: S. cerevisiae mlh1 strain growth inhibition, active compounds read high
How it was run: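 Compounds are applied to a genetically altered yeast strain, and its growth is compared with that of vehicle-treated cultures to give percent inhibition.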

[14] = NCI Yeast Anticancer Drug Screen. Data for the sgs1 strain (AID 173);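 further: 0% = growth of vehicle-only control cultures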; conditions: S. cerevisiae sgs1 mutant, active compounds read high
How it was run: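 Compounds applied to genetically altered yeast; growth compared with vehicle-treated cultures to give % inhibition.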

[15] = NCI Yeast Anticancer Drug Screen. Data for the mlh1 rad18 strain (AID 175); conditions: S. cerevisiae mlh1 rad18 strain growth inhibition, active compounds read high
How it was run: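 Cells of a genetically altered yeast strain, deficient in DNA damage repair, were treated with compound. Their growth was then compared with that of vehicle-treated cultures to give inhibition.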

[16] = NCI Yeast Anticancer Drug Screen. Data for the rad18 strain (AID 177); conditions: S. cerevisiae rad18 mutant growth inhibition, active compounds read high
How it was run: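 Compounds are applied to a repair-deficient yeast strain, and growth is compared with that of vehicle-treated cultures to give percent inhibition.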

[17] = at 5.0 µM (retest, dose inferred, filed as 0.5)
[18] = at 50.0 µM (retest, dose inferred, filed as 5.0)

Measured: growth inhibition

C[CH2][Sn]([CH2]C)([O]S(C)(=O)=O)[O]S(C)(=O)=O
active: [5]; at 50.0 µM 76.2% | [6]; at 50.0 µM 85.3% | [15]; [18] 80%
inactive: [1]; at 1.2 µM -24% | [1]; at 3.7 µM -17% | [1]; at 11.0 µM -24% | [1]; at 33.0 µM -10% | [1]; at 100.0 µM 11% | [2]; at 1.2 µM -27% | [2]; at 3.7 µM -9% | [2]; at 11.0 µM -15% | [2]; at 33.0 µM -12% | [2]; at 100.0 µM -2% | [3]; at 1.2 µM -28% | [3]; at 3.7 µM -30% | [3]; at 11.0 µM -25% | [3]; at 33.0 µM -14% | [3]; at 100.0 µM -19% | [4]; at 1.2 µM 0% | [4]; at 3.7 µM 0% | [4]; at 11.0 µM -11% | [4]; at 33.0 µM -7% | [4]; at 100.0 µM 37% | [5]; at 1.2 µM -21% | [5]; at 3.7 µM -6% | [5]; [17] 18% | [5]; at 11.0 µM -15% | [5]; at 33.0 µM -20% | [5]; [18] 57% | [5]; at 100.0 µM 6% | [6]; at 1.2 µM -15% | [6]; at 3.7 µM -4% | [6]; [17] 13% | [6]; at 11.0 µM -9% | [6]; at 33.0 µM -4% | [6]; [18] 58% | [6]; at 100.0 µM 16% | [7]; at 1.2 µM -21% | [7]; at 3.7 µM -18% | [7]; at 11.0 µM -17% | [7]; at 33.0 µM -10% | [7]; at 100.0 µM -9% | [8]; [17] 14% | [8]; [18] 58% | [8]; at 50.0 µM 50% | [9]; at 1.2 µM -78% | [9]; at 3.7 µM -94% | [9]; at 11.0 µM -65% | [9]; at 33.0 µM -103% | [9]; at 100.0 µM -62% | [10]; [17] 6% | [10]; [18] 18% | [10]; at 50.0 µM 46.2% | [11]; at 1.2 µM -28% | [11]; at 3.7 µM -25% | [11]; [17] 36% | [11]; at 11.0 µM -17% | [11]; at 33.0 µM -27% | [11]; [18] 50% | [11]; at 50.0 µM 45.5% | [11]; at 100.0 µM 24% | [12]; at 1.2 µM -56% | [12]; at 3.7 µM -44% | [12]; at 11.0 µM -46% | [12]; at 33.0 µM 3% | [12]; at 100.0 µM 55% | [13]; at 1.2 µM -51% | [13]; at 3.7 µM -29% | [13]; at 11.0 µM -33% | [13]; at 33.0 µM -37% | [13]; at 100.0 µM 0% | [14]; at 1.2 µM -27% | [14]; at 3.7 µM -16% | [14]; at 11.0 µM -22% | [14]; at 33.0 µM -7% | [14]; at 100.0 µM 15% | [15]; [17] 33% | [15]; at 50.0 µM 56.6% | [16]; at 1.2 µM -28% | [16]; at 3.7 µM -19% | [16]; at 11.0 µM -13% | [16]; at 33.0 µM -15% | [16]; at 100.0 µM 25%

CC(C)CC(NC(=O)C(N)C(C)C)C(=O)NC(CCCCN)C(=O)Nc1ccc(N(CCCl)CCCl)cc1 (stereo unspecified)
active: [5]; [18] 92%
inactive: [1]; at 1.2 µM 8% | [1]; at 3.7 µM 28% | [1]; at 11.0 µM 32% | [1]; at 33.0 µM 23% | [1]; at 100.0 µM 18% | [2]; at 1.2 µM -16% | [2]; at 3.7 µM -10% | [2]; at 11.0 µM -15% | [2]; at 33.0 µM -11% | [2]; at 100.0 µM -18% | [3]; at 1.2 µM 10% | [3]; at 3.7 µM 9% | [3]; at 11.0 µM 13% | [3]; at 33.0 µM 7% | [3]; at 100.0 µM 12% | [4]; at 1.2 µM -6% | [4]; at 3.7 µM -16% | [4]; at 11.0 µM -17% | [4]; at 33.0 µM -5% | [4]; at 100.0 µM -21% | [5]; at 1.2 µM 8% | [5]; at 3.7 µM 10% | [5]; [17] 38% | [5]; at 11.0 µM 8% | [5]; at 33.0 µM 0% | [5]; at 50.0 µM 16.4% | [5]; at 100.0 µM 2% | [6]; at 1.2 µM -21% | [6]; at 3.7 µM -17% | [6]; [17] 19% | [6]; at 11.0 µM -18% | [6]; at 33.0 µM -17% | [6]; [18] 22% | [6]; at 50.0 µM -7.45% | [6]; at 100.0 µM -16% | [7]; at 1.2 µM -2% | [7]; at 3.7 µM 0% | [7]; at 11.0 µM -2% | [7]; at 33.0 µM -2% | [7]; at 100.0 µM -8% | [8]; [17] 21% | [8]; [18] 34% | [8]; at 50.0 µM -48.5% | [10]; [17] 13% | [10]; [18] 25% | [10]; at 50.0 µM -7.1% | [11]; at 1.2 µM -23% | [11]; at 3.7 µM -16% | [11]; [17] 25% | [11]; at 11.0 µM -16% | [11]; at 33.0 µM -13% | [11]; [18] 17% | [11]; at 50.0 µM -28.2% | [11]; at 100.0 µM -25% | [12]; at 1.2 µM -89% | [12]; at 3.7 µM -88% | [12]; at 11.0 µM -86% | [12]; at 33.0 µM -74% | [12]; at 100.0 µM -78% | [13]; at 1.2 µM -1% | [13]; at 3.7 µM 9% | [13]; at 11.0 µM -3% | [13]; at 33.0 µM -5% | [13]; at 100.0 µM -19% | [14]; at 1.2 µM -4% | [14]; at 3.7 µM 10% | [14]; at 11.0 µM 8% | [14]; at 33.0 µM -3% | [14]; at 100.0 µM 3% | [15]; [17] 19% | [15]; [18] 37% | [15]; at 50.0 µM -44.7% | [16]; at 1.2 µM -7% | [16]; at 3.7 µM -12% | [16]; at 11.0 µM -16% | [16]; at 33.0 µM -20% | [16]; at 100.0 µM -23%
